“And” between values parts separate entries of the source, which are not always exact repeats. Equal entries are not always repeated. Records with an inconclusive call do not appear. Some compounds were tested as several samples or in several runs, with calls that do not always agree. The source made the active and inactive calls. Calls follow the shape of the dose curve; as a rule, active = well fitted curve in the direction sought with a large enough effect in the repeat runs; inconclusive = weak or mixed curves; inactive = no such curve, though single readings can be large; an effect the other way counts as inactive or inconclusive.
What was measured:
[1] = A CellTox Green Cytotoxicity Assay to monitor cytotoxicity in HEK293 cells - 40 hour (AID 1224871); also: nearly all actives have a fitted effect of over 45% in size; also: potency is read from the fitted curve at half-maximal effect
Outline: (§1)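 Cells (HEK293, 600/well) and dye reagent are dispensed together. After 5 h at 37 C, 23 nL compound is pinned in. Plates stay at 37 C for 40 h with fluorescence read at 0h, 8h, 16h, 24h, 32h and 40h.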

[2] = qHTS RealTime-Glo MT Cell Viability Assay in HEK293 cells - 16 hour (AID 1224872); also: top concentration of the series differs between compounds; nearly all actives have a fitted effect of over 50% in size
Outline: (§2)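 Tox21 10K qHTS, HEK293, 600 cells/well, RealTime-Glo reagent co-dispensed with cells; 5 h preincubation, compound by pintool, 37 C, luminescence at 0–40 h.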

[3] = qHTS RealTime-Glo MT Cell Viability Assay in HepG2 cells - 8 hour (AID 1224873); also: nearly all actives have a fitted effect of over 55% in size
Outline: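 Real-time viability: cells seeded at 600 per well together with NanoLuc and cell-permeant prosubstrate, compounds added after 5 h incubation. Luminescence tracked at 0, 8, 16, 24, 32 and 40 h of exposure.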

[4] = qHTS RealTime-Glo MT Cell Viability Assay in HEK293 cells - 40 hour (AID 1224874); conditions: RealTime-Glo luminescence; max response: stronger effect = lower value; also: nearly all actives have a fitted effect of over 50% in size
Outline: (§3)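 Real-time viability in HEK293: signal arises when living cells convert a prosubstrate for NanoLuc in the medium, so luminescence tracks viable cell number. Compound (23 nL, DMSO) added 5 h post-seeding; kinetic reads at 0–40 h, 37 C.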

[5] = A CellTox Green Cytotoxicity Assay to monitor cytotoxicity in HEK293 cells - 24 hour (AID 1224875); also: series mostly up to about 77 µM; nearly all actives have a fitted effect of over 45% in size
Outline: as §1

[6] = A CellTox Green Cytotoxicity Assay to monitor cytotoxicity in HepG2 cells - 16 hour (AID 1224876); also: nearly all actives have a fitted effect of over 45% in size; also: potency is read from the fitted curve at half-maximal effect
Outline: (§4)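 Cells and non-lytic dye reagent are dispensed together (600 HepG2 cells/well) and incubated 5 h before DMSO compound transfer. Kinetic fluorescence is then recorded in the same wells during 40 h at 37 C.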

[7] = qHTS RealTime-Glo MT Cell Viability Assay in HepG2 cells - 32 hour (AID 1224877); also: nearly all actives have a fitted effect of over 55% in size
Outline: (§5)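 Cells + NanoLuc/prosubstrate dispensed (600 cells/well) → 5 h at 37 C/5% CO2 → compounds in DMSO transferred → 40 h incubation at 37 C, luminescence read at 0, 8, 16, 24, 32, 40 h.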

[8] = A CellTox Green Cytotoxicity Assay to monitor cytotoxicity in HepG2 cells - 24 hour (AID 1224878); also: nearly all actives have a fitted effect of over 45% in size; also: potency is read from the fitted curve at half-maximal effect
Outline: as §4

[9] = A CellTox Green Cytotoxicity Assay to monitor cytotoxicity in HepG2 cells - 40 hour (AID 1224879); also: nearly all actives have a fitted effect of over 40% in size; also: potency is read from the fitted curve at half-maximal effect
Outline: as §4

[10] = qHTS RealTime-Glo MT Cell Viability Assay in HEK293 cells - 0 hour (AID 1224880)
Outline: as §3

[11] = A CellTox Green Cytotoxicity Assay to monitor cytotoxicity in HEK293 cells - 32 hour (AID 1224881); also: nearly all actives have a fitted effect of over 40% in size; also: potency is read from the fitted curve at half-maximal effect
Outline: as §1

[12] = A CellTox Green Cytotoxicity Assay to monitor cytotoxicity in HepG2 cells - 0 hour (AID 1224882); also: nearly all actives have a fitted effect of over 35% in size
Outline: as §4

[13] = A CellTox Green Cytotoxicity Assay to monitor cytotoxicity in HepG2 cells - 32 hour (AID 1224883); also: nearly all actives have a fitted effect of over 50% in size; also: potency is read from the fitted curve at half-maximal effect
Outline: as §4

[14] = A CellTox Green Cytotoxicity Assay to monitor cytotoxicity in HEK293 cells - 8 hour (AID 1224884); also: nearly all actives have a fitted effect of over 35% in size; also: potency is read from the fitted curve at half-maximal effect
Outline: as §1

[15] = qHTS RealTime-Glo MT Cell Viability Assay in HepG2 cells - 16 hour (AID 1224885); also: nearly all actives have a fitted effect of over 50% in size
Outline: as §5

[16] = qHTS RealTime-Glo MT Cell Viability Assay in HEK293 cells - 24 hour (AID 1224886)
Outline: as §2

[17] = qHTS RealTime-Glo MT Cell Viability Assay in HEK293 cells - 8 hour (AID 1224887)
Outline: as §3

[18] = qHTS RealTime-Glo MT Cell Viability Assay in HepG2 cells - 0 hour (AID 1224889); also: nearly all actives have a fitted effect of over 50% in size
Outline: as §5

[19] = A CellTox Green Cytotoxicity Assay to monitor cytotoxicity in HEK293 cells - 16 hour (AID 1224888); also: nearly all actives have a fitted effect of over 35% in size
Outline: as §1
% is scaled to controls: 0 for no effect and ±100 for the full control effect.

CC/C=C\CC/C=C/CO
inactive: Potency [1] | Potency [2] | Potency [3] | max response [4] 6.89% | Potency [5] | Potency [6] | Potency [7] | Potency [8] | Potency [9] | Potency [10] | Potency [11] | Potency [12] | Potency [13] | Potency [14] | Potency [15] | Potency [16] | Potency [17] | Potency [18]

CCc1cccc2c(CCO)c[nH]c12
inactive: Potency [1] | Potency [2] | Potency [3] | max response [4] 0.292% | Potency [5] | Potency [6] | Potency [7] | Potency [8] | Potency [9] | Potency [10] | Potency [11] | Potency [13] | Potency [14] | Potency [15] | Potency [16] | Potency [18]

Nc1nc2c(ncn2COC(CO)CO)c(=O)[nH]1
inactive: Potency [1] | Potency [5] | Potency [6] | Potency [8] | Potency [9] | Potency [11] | Potency [12] | Potency [13] | Potency [14] | Potency [19]

O=c1n(CCO)c(=O)n(CCO)c(=O)n1CCO
inactive: Potency [2] | Potency [3] | max response [4] -3.8% and 5.95% | Potency [7] | Potency [10] | Potency [15] | Potency [16] | Potency [17] | Potency [18]
inactive and 38.9 µM (active): Potency [1] | Potency [6] | Potency [8] | Potency [11] | Potency [13]
inactive and 43.6 µM (active): Potency [9] | Potency [14]

CN(C(=O)c1c(O)c2ccccc2n(C)c1=O)c1ccccc1
inactive: Potency [1] | Potency [2] | Potency [3] | max response [4] 9.26% | Potency [5] | Potency [6] | Potency [7] | Potency [8] | Potency [9] | Potency [10] | Potency [11] | Potency [12] | Potency [13] | Potency [14] | Potency [15] | Potency [16] | Potency [17] | Potency [19] | Potency [18]

CCCCCCCCCCCCN(CCCCCCCCCCCC)CCCCCCCCCCCC
inactive: Potency [1] | Potency [2] | Potency [3] | max response [4] 0.0553% | Potency [5] | Potency [6] | Potency [7] | Potency [8] | Potency [9] | Potency [10] | Potency [11] | Potency [13] | Potency [14] | Potency [15] | Potency [16] | Potency [17] | Potency [19] | Potency [18]

O=C1NC(=O)[C@@]2(CCOc3ccc(F)cc32)N1
inactive: Potency [1] | Potency [2] | Potency [3] | max response [4] 10% | Potency [6] | Potency [7] | Potency [8] | Potency [9] | Potency [10] | Potency [11] | Potency [12] | Potency [13] | Potency [14] | Potency [15] | Potency [16] | Potency [17] | Potency [19] | Potency [18]

O=c1cc(CO)occ1O
inactive: Potency [1] | Potency [2] | Potency [3] | max response [4] 3.18% | Potency [6] | Potency [7] | Potency [8] | Potency [9] | Potency [10] | Potency [11] | Potency [12] | Potency [13] | Potency [14] | Potency [15] | Potency [16] | Potency [17] | Potency [19] | Potency [18]

CC(C)(C)NCCNC(C)(C)C
inactive: Potency [1] | Potency [2] | Potency [3] | max response [4] -0.754% | Potency [5] | Potency [6] | Potency [7] | Potency [8] | Potency [9] | Potency [10] | Potency [11] | Potency [12] | Potency [13] | Potency [14] | Potency [15] | Potency [16] | Potency [17] | Potency [19] | Potency [18]

Reference: PubChem BioAssay (Tox21)
